Results from PubChem BioAssay (NCATS).
Records with an inconclusive call do not appear. A call without a number means that no potency is given here. Activity calls are given as the source filed them. Calls follow the shape of the dose curve; as a rule, active = well fitted inhibition curve with a large enough effect; inconclusive = small, poorly fitted or top-dose-only effect; inactive = flat fitted curve, though single readings scatter.

Test system: Zika virus NS2B-NS3 protease
Test: Primary screen GU AMC qHTS for Zika virus inhibitors (AID 1347154); also: nearly all actives have a fitted effect of over 70% in size
Settings: Zika NS2B-NS3 unlinked protease, AMC fluorogenic substrate; series mostly up to 54.1 µM
How it was run: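 Fluorogenic AMC-substrate cleavage by noncovalent NS2B-NS3 protease complex (25 nM, pH 8.0 Tris buffer with Tween 20) followed for 15 minutes at room temperature (~20% conversion). Percent inhibition from ex340/em450 signal change, fitted by 4-parameter Hill equation.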
Potency is read from the fitted curve at half-maximal effect.

Compound | Potency
CC(=CCCC1=CCC(C2=CC(=O)OC2O)OC1O)CCC1=C(C)CCCC1(C)C (centres undefined) | inactive
Oc1ccc2c3c1O[C@H]1[C@@H](O)C=C[C@H]4[C@@H](C2)NCC[C@@]341 | inactive
c1cc2ccc3cccc4ccc(c1)c2c34 | 17.3 µM (active)
COc1cccc2c1[C@]13CCN(CC4CC4)[C@H](C2)[C@]1(OC)CCC(=O)C3 | inactive
Nc1ccc(Sc2ccc(N)cc2)cc1 | inactive
CSCC[C@@H](NC(=O)[C@@H](Cc1ccccc1)NC(=O)CNC(=O)CNC(=O)[C@@H](N)Cc1ccc(O)cc1)C(=O)O | inactive
CC[N+]1(CCOC(=O)C(O)(c2ccccc2)c2ccccc2)CCCCC1 | inactive
CC1=C(C(=O)O)N2C(=O)[C@@H](N)[C@H]2SC1 | inactive
C1=C2CCCN[C@H]2[C@@H]2C[C@H]1[C@@H]1CCCCN1C2 | inactive
C=CC(=O)NCNC(=O)C=C | inactive
CCOP(=O)(NC(C)C)Oc1ccc(SC)c(C)c1 (centres undefined) | inactive
CC(C)(O)C(=O)Nc1ccc([N+](=O)[O-])c(C(F)(F)F)c1 | inactive
O=C(O)C(Cl)Cl | inactive
Nc1ccc([N+](=O)[O-])cc1 | inactive
CC(C)Oc1cccc(NC(=O)c2ccccc2C(F)(F)F)c1 | inactive
C[C@@H]1CC[C@H]2[C@@H](C)C(=O)O[C@@H]3O[C@@]4(C)CC[C@H]1[C@]32OO4 | inactive
c1ccc2c(CN3CCNCC3)cccc2c1 | inactive
C#CC1(O)CCC2C3CCC4=CC(=O)CCC4(C)C3CCC21C (centres undefined) | inactive
CCCCOC(=O)c1ccccc1C(=O)OCc1ccccc1 | inactive
